# Values without a mark were called inactive.
# Legend:
# Experiment in all cases: log2 ratio of Biotin-Ahx-Ub-VS probe labelling (fragment/DMSO); higher = less target engagement (more negative = stronger competition), active = hit call of the paper (q ≤ 0.05, log2 ratio ≤ -1)
# Conditions in all cases: compound concentration: 200 uM; treatment time: 3 h
# [1] = target: T1, OTUD6B (UniProt Q8N6M0)
# T1 sequence (whole entry): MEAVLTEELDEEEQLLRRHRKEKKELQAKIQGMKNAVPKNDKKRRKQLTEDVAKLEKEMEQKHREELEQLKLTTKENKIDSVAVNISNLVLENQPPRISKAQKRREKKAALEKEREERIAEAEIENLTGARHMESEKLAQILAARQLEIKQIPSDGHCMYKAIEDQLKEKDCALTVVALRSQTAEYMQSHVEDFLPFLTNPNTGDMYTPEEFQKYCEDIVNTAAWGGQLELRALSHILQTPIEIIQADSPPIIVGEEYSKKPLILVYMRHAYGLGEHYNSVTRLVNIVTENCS
# Outline: (§1)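 The table lists average log2 ratios of fragment over vehicle, from an unpaired t-test on global-median-normalised Spectronaut label-free quantities. Proteins with ≥2 unique peptides were used. Samples were HEK293T lysate (495 µg) treated in triplicate with fragment at 200 µM or vehicle for 3 h, then with Biotin-Ahx-Ub-VS (0.5 µM final) for 1 h, with labelled DUBs NeutrAvidin-enriched and run by diaPASEF LC-MS/MS.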
# [2] = target: T2, OTUD7B (UniProt Q6GQQ9)
# T2 sequence (whole entry): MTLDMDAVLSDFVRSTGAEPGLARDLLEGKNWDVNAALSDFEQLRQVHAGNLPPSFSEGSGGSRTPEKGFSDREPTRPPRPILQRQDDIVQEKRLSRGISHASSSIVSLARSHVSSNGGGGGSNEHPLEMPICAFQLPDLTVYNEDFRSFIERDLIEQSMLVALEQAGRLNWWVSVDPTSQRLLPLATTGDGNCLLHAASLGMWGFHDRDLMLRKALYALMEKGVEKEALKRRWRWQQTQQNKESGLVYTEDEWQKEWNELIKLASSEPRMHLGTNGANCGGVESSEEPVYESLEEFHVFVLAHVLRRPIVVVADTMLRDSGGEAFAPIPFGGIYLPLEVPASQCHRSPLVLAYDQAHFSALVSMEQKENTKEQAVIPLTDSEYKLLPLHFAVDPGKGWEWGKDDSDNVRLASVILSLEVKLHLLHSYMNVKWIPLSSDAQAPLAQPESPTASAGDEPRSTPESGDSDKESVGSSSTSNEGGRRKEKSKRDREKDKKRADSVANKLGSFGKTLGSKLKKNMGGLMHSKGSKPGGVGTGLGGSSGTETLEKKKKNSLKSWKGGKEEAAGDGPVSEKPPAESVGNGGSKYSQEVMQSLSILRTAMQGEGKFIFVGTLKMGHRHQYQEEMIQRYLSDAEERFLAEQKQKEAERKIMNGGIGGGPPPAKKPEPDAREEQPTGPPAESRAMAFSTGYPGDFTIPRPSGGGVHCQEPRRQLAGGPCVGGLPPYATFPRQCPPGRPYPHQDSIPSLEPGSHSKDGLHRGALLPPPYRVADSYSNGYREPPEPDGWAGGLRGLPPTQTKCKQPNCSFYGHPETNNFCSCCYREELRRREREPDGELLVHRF
# Outline: as §1
# [3] = target: PRPF8 (UniProt Q6P2Q9)
# Outline: as §1
# [4] = target: T3, PSMD7 (UniProt P51665)
# T3 sequence (whole entry): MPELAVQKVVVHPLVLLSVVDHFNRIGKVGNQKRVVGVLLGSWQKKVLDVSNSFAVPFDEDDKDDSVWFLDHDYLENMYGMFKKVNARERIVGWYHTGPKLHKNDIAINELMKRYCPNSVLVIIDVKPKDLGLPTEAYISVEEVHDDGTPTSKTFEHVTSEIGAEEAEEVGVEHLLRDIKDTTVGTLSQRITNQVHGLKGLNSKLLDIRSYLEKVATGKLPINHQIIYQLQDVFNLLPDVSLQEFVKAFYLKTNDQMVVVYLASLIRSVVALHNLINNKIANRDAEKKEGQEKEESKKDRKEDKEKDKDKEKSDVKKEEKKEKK
# Outline: as §1
# [5] = target: UCHL1 (UniProt P09936)
# UCHL1, sequence (P09936 whole entry, looked up): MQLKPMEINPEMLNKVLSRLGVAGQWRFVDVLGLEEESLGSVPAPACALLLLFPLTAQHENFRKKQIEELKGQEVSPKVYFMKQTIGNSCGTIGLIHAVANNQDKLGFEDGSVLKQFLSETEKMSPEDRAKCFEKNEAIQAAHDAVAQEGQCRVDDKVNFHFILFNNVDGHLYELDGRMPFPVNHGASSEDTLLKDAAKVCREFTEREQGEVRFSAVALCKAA
# Outline: as §1
# [6] = target: T4, UCHL3 (UniProt P15374)
# T4 sequence (whole entry): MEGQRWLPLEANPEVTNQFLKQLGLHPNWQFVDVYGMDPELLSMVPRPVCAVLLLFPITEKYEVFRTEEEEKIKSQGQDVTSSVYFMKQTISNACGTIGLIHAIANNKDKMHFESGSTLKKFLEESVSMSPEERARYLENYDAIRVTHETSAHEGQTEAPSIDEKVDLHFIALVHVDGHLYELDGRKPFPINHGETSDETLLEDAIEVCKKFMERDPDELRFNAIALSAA
# Outline: as §1
# [7] = target: T5, UCHL5 (UniProt Q9Y5K5)
# T5 sequence (whole entry): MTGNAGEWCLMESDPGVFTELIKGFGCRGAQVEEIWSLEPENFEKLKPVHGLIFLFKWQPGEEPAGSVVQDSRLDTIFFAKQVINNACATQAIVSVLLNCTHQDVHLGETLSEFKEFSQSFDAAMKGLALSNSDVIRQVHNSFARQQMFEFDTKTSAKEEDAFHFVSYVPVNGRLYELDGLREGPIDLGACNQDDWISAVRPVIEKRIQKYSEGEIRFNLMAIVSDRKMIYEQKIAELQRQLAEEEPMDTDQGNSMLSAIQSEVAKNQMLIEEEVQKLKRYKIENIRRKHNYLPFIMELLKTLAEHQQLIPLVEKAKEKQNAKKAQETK
# Outline: as §1
# [8] = target: USP10 (UniProt Q14694)
# USP10, sequence (Q14694 whole entry): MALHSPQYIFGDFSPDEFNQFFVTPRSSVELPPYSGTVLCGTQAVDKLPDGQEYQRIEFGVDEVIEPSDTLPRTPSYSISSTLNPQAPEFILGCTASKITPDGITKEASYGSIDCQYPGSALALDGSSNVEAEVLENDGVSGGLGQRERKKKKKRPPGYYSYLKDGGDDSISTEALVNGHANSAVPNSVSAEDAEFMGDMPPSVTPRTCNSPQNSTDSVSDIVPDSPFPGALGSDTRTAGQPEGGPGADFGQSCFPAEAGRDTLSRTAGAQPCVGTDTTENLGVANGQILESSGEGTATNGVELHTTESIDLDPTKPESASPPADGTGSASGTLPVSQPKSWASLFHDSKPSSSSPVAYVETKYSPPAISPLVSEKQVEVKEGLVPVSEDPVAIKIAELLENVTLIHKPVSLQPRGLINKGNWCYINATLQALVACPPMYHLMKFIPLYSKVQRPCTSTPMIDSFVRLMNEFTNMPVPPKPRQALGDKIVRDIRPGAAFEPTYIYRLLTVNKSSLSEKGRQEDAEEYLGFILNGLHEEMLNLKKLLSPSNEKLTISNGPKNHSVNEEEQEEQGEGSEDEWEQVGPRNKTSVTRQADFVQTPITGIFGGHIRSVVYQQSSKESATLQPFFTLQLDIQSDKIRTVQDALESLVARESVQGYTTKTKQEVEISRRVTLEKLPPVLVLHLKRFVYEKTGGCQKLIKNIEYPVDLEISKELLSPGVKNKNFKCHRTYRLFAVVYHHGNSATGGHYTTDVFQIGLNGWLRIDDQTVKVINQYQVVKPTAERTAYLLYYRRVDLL
# Outline: as §1
# [9] = target: T6, USP15 (UniProt Q9Y4E8)
# T6 sequence (whole entry): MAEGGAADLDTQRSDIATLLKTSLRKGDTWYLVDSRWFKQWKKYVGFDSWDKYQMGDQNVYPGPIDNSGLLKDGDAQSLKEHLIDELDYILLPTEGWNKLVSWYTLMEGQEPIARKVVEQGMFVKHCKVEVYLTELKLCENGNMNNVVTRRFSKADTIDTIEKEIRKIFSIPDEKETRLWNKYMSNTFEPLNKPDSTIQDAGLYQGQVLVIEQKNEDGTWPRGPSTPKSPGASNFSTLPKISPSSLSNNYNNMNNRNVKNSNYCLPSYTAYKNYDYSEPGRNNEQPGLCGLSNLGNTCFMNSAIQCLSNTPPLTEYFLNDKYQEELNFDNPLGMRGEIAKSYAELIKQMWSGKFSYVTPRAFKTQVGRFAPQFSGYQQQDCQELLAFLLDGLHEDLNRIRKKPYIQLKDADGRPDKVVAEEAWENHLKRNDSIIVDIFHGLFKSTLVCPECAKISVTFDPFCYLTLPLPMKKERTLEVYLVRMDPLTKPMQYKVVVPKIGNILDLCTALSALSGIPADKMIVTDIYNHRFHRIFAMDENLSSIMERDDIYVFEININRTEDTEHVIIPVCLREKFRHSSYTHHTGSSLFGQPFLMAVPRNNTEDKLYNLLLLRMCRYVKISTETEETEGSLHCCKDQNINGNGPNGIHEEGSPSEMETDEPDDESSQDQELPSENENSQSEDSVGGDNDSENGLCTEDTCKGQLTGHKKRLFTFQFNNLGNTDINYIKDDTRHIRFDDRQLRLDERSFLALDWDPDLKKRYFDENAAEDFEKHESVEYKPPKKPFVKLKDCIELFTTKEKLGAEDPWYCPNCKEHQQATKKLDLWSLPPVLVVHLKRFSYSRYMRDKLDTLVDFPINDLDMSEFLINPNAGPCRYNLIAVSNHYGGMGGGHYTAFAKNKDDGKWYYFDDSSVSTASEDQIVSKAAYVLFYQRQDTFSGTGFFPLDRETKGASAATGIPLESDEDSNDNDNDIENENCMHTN
# Outline: as §1
# [10] = target: USP16 (UniProt Q9Y5T5)
# USP16, sequence (Q9Y5T5 whole entry, looked up): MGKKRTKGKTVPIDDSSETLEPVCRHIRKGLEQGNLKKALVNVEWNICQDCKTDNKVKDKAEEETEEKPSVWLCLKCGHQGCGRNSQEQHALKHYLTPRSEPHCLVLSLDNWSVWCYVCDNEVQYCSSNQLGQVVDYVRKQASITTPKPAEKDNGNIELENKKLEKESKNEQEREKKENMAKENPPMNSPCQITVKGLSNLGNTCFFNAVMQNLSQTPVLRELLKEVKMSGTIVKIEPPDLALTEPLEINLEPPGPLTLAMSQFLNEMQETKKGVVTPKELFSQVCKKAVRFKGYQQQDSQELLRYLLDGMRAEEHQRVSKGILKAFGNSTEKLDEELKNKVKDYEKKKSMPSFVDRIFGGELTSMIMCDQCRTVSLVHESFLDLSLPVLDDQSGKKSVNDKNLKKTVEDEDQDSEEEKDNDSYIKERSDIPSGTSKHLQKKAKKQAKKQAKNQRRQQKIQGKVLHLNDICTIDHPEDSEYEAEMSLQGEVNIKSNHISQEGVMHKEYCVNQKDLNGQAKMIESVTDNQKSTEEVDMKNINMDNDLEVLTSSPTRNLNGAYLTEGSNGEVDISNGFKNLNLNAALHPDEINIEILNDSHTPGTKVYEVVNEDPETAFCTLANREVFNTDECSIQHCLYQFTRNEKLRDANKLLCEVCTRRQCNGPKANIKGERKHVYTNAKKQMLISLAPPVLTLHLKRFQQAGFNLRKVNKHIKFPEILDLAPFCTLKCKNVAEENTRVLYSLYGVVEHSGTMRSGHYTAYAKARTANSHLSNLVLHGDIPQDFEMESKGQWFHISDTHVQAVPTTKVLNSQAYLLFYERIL
# Outline: as §1
compound,measurement,setting,value
CN1C(=O)c2ccc(NC(=O)CCl)cc2C1=O,log2 ratio of Biotin-Ahx-Ub-VS probe labelling,[1],-0.407
same,log2 ratio of Biotin-Ahx-Ub-VS probe labelling,[2],-1.76 (active)
same,log2 ratio of Biotin-Ahx-Ub-VS probe labelling,[3],0.154
same,log2 ratio of Biotin-Ahx-Ub-VS probe labelling,[4],-0.0627
same,log2 ratio of Biotin-Ahx-Ub-VS probe labelling,[5],-1.24 (active)
same,log2 ratio of Biotin-Ahx-Ub-VS probe labelling,[6],0.282
same,log2 ratio of Biotin-Ahx-Ub-VS probe labelling,[7],-0.2
same,log2 ratio of Biotin-Ahx-Ub-VS probe labelling,[8],-0.0313
same,log2 ratio of Biotin-Ahx-Ub-VS probe labelling,[9],-0.389
same,log2 ratio of Biotin-Ahx-Ub-VS probe labelling,[10],-0.455

# Reference: the supplement of paper PMC11732987, “Enantioselective OTUD7B fragment discovery through chemoproteomics screening and high-throughput optimisation” (Communications Chemistry, 2025)
